Values joined by “and” are separate entries in the source; they are usually repeats but may differ in a detail not shown here. Identical values can stand only once. Inconclusive results are not listed. Some compounds were tested as several samples or in several runs, with calls that do not always agree. Active and inactive are the calls of the source. Unless noted, calls follow the shape of the dose curve; as a rule, active = well fitted curve in the direction sought with a large enough effect in the repeat runs; inconclusive = weak or mixed curves; inactive = no such curve, though single readings can be large; an effect the other way counts as inactive or inconclusive.

Assay [1] can be described thus: qHTS assay for small molecule agonists of the p53 signaling pathway (AID 651631; calls by dose curve; also: nearly all actives have a fitted effect of over 15% in size; also: potency is read from the fitted curve at half-maximal effect). The procedure, abridged: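 Readout was fluorescence from the LiveBLAzer FRET substrate, applied for 2 h at room temperature after 16 h compound exposure at 37 °C. Cells were the p53RE-bla HCT-116 line, with beta-lactamase driven by p53 response elements.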
Background: Quantitative high-throughput screening tests each substance at several concentrations.

A short description of assay [2]: qHTS assay for small molecules that induce genotoxicity in human embryonic kidney cells expressing luciferase-tagged ATAD5 (AID 651632). Also: nearly all actives have a fitted effect of over 15% in size. Also: potency is read from the fitted curve at half-maximal effect. Put shortly: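 Genotoxicity read-out via ATAD5-luciferase: HEK293T cells, 16 hr compound incubation at 37C, Amplite detection.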
Assay [3] is described as follows: qHTS assay for small molecule agonists of the p53 signaling pathway - cell viability (AID 651633; calls by dose curve; also: nearly all actives have a fitted effect of over 30% in size; also: potency is read from the fitted curve at half-maximal effect). The procedure, abridged: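 p53RE-bla cells were treated with compound for 16 hours at 37 C. Cytotoxicity was then measured as CellTiter-Glo luminescence after 30 min at room temperature.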
A short description of assay [4]: qHTS assay for small molecules that induce genotoxicity in human embryonic kidney cells expressing luciferase-tagged ATAD5 - cell viability (AID 651634; calls by dose curve; also: nearly all actives have a fitted effect of over 25% in size; also: potency is read from the fitted curve at half-maximal effect). Put shortly:
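Live-cell protease activity (CellTiter-Fluor, fluorescence) indicates viability. HEK293T cells with luciferase-tagged ATAD5; 15.5 hr compound treatment at 37C.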

A short description of assay [5]: qHTS assay for small molecule disruptors of the mitochondrial membrane potential - cell viability (AID 720634; calls by dose curve; also: nearly all actives have a fitted effect of over 20% in size; also: potency is read from the fitted curve at half-maximal effect). Put shortly:
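Human hepatoma HepG2 cells were treated for 1 hr with test chemicals, then given m-MPI dye and CellTiter-Glo. Cell viability reflects luminescence proportional to cellular ATP.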

Assay [6] is described as follows: qHTS assay for small molecule disruptors of the mitochondrial membrane potential (AID 720635). Also: potency is read from the fitted curve at half-maximal effect. Put shortly: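 HepG2 cells exposed to compound 1 hr at 37C, then Mito-MPS dye 30 min. Ratio read of aggregate (540/590 nm) versus monomer (490/535 nm) fluorescence.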
The nature of assay [7]: qHTS assay to test for compound auto fluorescence at 590 nm (red) in HepG2 cells (AID 720674). Put shortly: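 Fluorescence at 590 nm emission following 540 nm excitation was recorded from HepG2 wells one hour after compound transfer, with DMSO-only wells as vehicle and Rose Bengal sodium equivalency as the scale.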
A short description of assay [8]: qHTS assay to test for compound auto fluorescence at 460 nm (blue) in HEK293 cells (AID 720678). Put shortly: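 HEK293, 2,000 cells/well, 10% dialyzed FBS; attach 4-5 hr 37C; pin compound or DMSO; o/n 37C/5% CO2; fluorescence 405/460 nm; triamterene-equivalent units.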
A short description of assay [9]: qHTS assay to test for compound auto fluorescence at 590 nm (red) in HEK293 cells (AID 720679). The procedure, abridged:
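Intensity at 540nm excitation and 590nm emission is reported as Rose Bengal sodium-equivalent autofluorescence. Measurements followed overnight exposure (37C, 5% CO2) of HEK293 cells, 2,000 per well, to 23 nL compound.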

A short description of assay [10]: qHTS assay to test for compound auto fluorescence at 535 nm (green) in HepG2 cells (AID 720675).
% is scaled to controls: 0 for no effect and ±100 for the full control effect.

In the case of `CN(C)c1nc(N(C)C)nc(N(C)C)n1`, the Potency result in [1], in assay [2], in [3], in assay [4], in assay [5] and in assay [6] was “inactive” in each case. The fluorescence, relative to Rose Bengal in [7] is 0.105% [at 18.6 µM] (inactive) and 0.0838% [at 3.72 µM] (inactive). The fluorescence, % of triamterene in assay [8] is 0.0425% [at 18.6 µM] (inactive) and 0.0657% [at 3.72 µM] (inactive). Moreover, the fluorescence, % of fluorescent control in [9] is 0.0163% [at 18.6 µM] (inactive) and 0.505% [at 3.72 µM] (inactive).

Regarding `O=CCCCC=O`, the Potency is 29.8 µM (active) and 33.2 µM (active) and 61.1 µM (active) in assay [1]; “inactive and 59 µM (active)” in [2]. The Potency result in assay [3], in assay [4], in assay [5], in assay [6], in assay [7] and in [10] was “inactive” in each case. Further, in assay [9], the Potency result is “inactive”. The call in assay [8] was inactive.

Turning to `CN(C)CCN(Cc1cccs1)c1ccccn1`, the Potency entry in [1], in assay [2], in assay [3], in assay [4], in [6] and in [7] was “inactive” in each case. The Potency result in assay [9] was “inactive”. The call in assay [8] was inactive.

Take `CC(C)=CCC/C(C)=C\CO`: the Potency result in assay [1], in assay [2], in assay [3], in assay [4], in [5] and in assay [7] was “inactive” in each case. In addition, the Potency entry in assay [9] was “inactive”. For the same compound, the compound was classed as inactive in assay [8].

Turning to `OC(CCl)CCl`, the Potency result in assay [1], in assay [2], in [3], in [4], in assay [5] and in [7] was “inactive” each time. For the same compound, the Potency result in assay [10] and in [9] was “inactive” in each case. For the same compound, the call in assay [8] was inactive.

For `CN1C(C(=O)Nc2ccccn2)=C(O)c2ccccc2S1(=O)=O`, the Potency entry in assay [1], in [2], in assay [3], in [4], in assay [5] and in assay [7] was “inactive” each time. Also, the Potency entry in [10] and in assay [9] was “inactive” in each case. Moreover, the Potency in [6] was 5.69 µM (active) and 4.9 µM (active). In addition, the result in [8] was inactive.

`CC(=O)Oc1ccccc1C(=O)Nc1ncc([N+](=O)[O-])s1`: the Potency is 5.96 µM (active) in [1]; 1.33 µM (active) in [2]; 9.44 µM (active) and inactive in [3]; 18.8 µM (active) and 22.1 µM (active) in assay [4]; 0.556 µM (active) in assay [5]; 1.5 µM (active) and 351 nM (active) in assay [6]. Also, the Potency entry in assay [7], in assay [10] and in assay [9] was “inactive” in each case. The compound was called inactive in [8].

In the case of `C=C(C)C(=O)OCCOC(=O)C(=C)C`, the Potency entry in assay [1], in [2], in assay [3], in assay [4], in assay [6] and in [7] was “inactive” throughout. Also, the Potency result in [9] is “inactive”. Moreover, the outcome in assay [8] was inactive.

On to `CN(C)CCC=C1c2ccccc2CCc2ccccc21`, for which the Potency in [1] was 61.1 µM (active). Moreover, the Potency result in assay [2], in [3], in assay [4], in assay [7], in assay [10] and in assay [9] was “inactive” each time. Further, the compound was classed as inactive in assay [8].

Consider `O=CCc1ccccc1`, for which the Potency entry in assay [1], in assay [2], in assay [3], in assay [4], in assay [7] and in assay [9] was “inactive” in each case. Further, the Potency result in assay [6] was “inactive and 54.5 µM (active)”. Further, the compound was classed as inactive in [8].

In the case of `CCCCOCCOCCO`, the Potency entry in assay [1], in assay [2], in assay [3], in assay [4], in assay [6] and in [7] was “inactive” in each case. Moreover, the Potency entry in [10] and in assay [9] was “inactive” each time. Moreover, the result in assay [8] was inactive.

With `COC(=O)c1ccccc1`, the Potency result in assay [1], in assay [2], in assay [3], in assay [4], in [6] and in [7] was “inactive” throughout. Further, the Potency entry in [9] was “inactive”. Moreover, the compound was called inactive in assay [8].

On to `Cc1c(OCC(F)(F)F)ccnc1CS(=O)c1nc2ccccc2[nH]1` (stereo not drawn), for which the Potency result in assay [1], in assay [2], in assay [3], in assay [4], in assay [7] and in assay [9] was “inactive” each time. In assay [6], the Potency was 54.5 µM (active). The call in assay [8] was inactive.

On to `O=C(Nc1ccc([N+](=O)[O-])cc1Cl)c1cc(Cl)ccc1O`, for which the Potency was 298 nM (active) and 611 nM (active) in assay [1]; 75 nM (active) and inactive in assay [2]; 94.4 nM (active) and 96.9 nM (active) in assay [3]; 596 nM (active) and 2.43 µM (active) in assay [4]; 26.6 nM (active) and 9.7 nM (active) in assay [6]. Also, the Potency result in assay [5], in assay [7] and in assay [9] was “inactive” in each case. In assay [8], the compound was called inactive.

Take `CCOC(=O)C(C#N)=C(c1ccccc1)c1ccccc1`: the Potency result in assay [1], in assay [2], in assay [3], in assay [4], in [7] and in assay [10] was “inactive” each time. The Potency result in assay [9] is “inactive”. In addition, in assay [8], the outcome was inactive.

For the compound `C[Si](C)(C)O[Si](C)(C)C`, the Potency result in assay [1], in [2], in [3], in assay [4], in assay [5] and in [6] was “inactive” each time. Moreover, the Potency entry in assay [7], in [10] and in assay [9] was “inactive” in each case. In addition, the result in [8] was inactive.

In the case of `C[C@]12CC[C@H]3[C@@H](CCC4=CC(=O)CC[C@@]43C)[C@@H]1CC[C@@H]2C(=O)CO`, the Potency entry in assay [1], in assay [2], in [3], in assay [4], in assay [5] and in assay [6] was “inactive” throughout. Moreover, the Potency entry in assay [7] and in assay [9] was “inactive” each time. Further, the compound was called inactive in [8].

Consider `O=C(c1ccc(OCCN2CCCCC2)cc1)c1c(-c2ccc(O)cc2)sc2cc(O)ccc12`, for which the Potency in assay [1] is 29.8 µM (active) and 68.7 µM (active) and 61.1 µM (active); in [3] it was 29.8 µM (active) and 61.2 µM (active) and 61.1 µM (active); in [4] it was 26.6 µM (active) and 54.5 µM (active); in [6] it was 4.22 µM (active) and 1.72 µM (active) and 4.33 µM (active). The Potency entry in assay [5], in assay [7], in assay [10] and in assay [9] was “inactive” each time. Also, in assay [8], the outcome was inactive.

With `c1ccncc1`, the Potency result in assay [1], in [2], in assay [3], in assay [7], in [10] and in assay [9] was “inactive” each time. Besides, the result in assay [8] was inactive.

Regarding `Cn1cnc([N+](=O)[O-])c1Sc1ncnc2nc[nH]c12`, the Potency in assay [1] is 24.2 µM (active); in assay [3] it was 680 nM (active); in [6], 23.7 µM (active). The Potency entry in assay [2], in assay [5], in assay [7], in [10] and in assay [9] was “inactive” throughout. Moreover, the result in [8] was inactive.

Turning to `Brc1cc(Oc2cc(Br)c(Br)c(Br)c2Br)c(Br)c(Br)c1Br`, the Potency result in assay [1], in assay [2], in [3], in [7] and in [9] was “inactive” each time. The compound was classed as inactive in [8].

Take `Cc1cccc(C(=O)O)c1`: the Potency entry in assay [1], in [2], in assay [3], in [5], in [6] and in assay [7] was “inactive” throughout. The Potency entry in [9] is “inactive”. Moreover, the compound was classed as inactive in [8].
